PubChem BioAssay (NCI)
The panel holds about 83,000 compounds, 20% with a hit somewhere; the sample as a whole holds those more often.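 A percent growth of 40 corresponds to 60% growth inhibition; 0 means no net growth; -100 means all cells died. Active threshold: below 10.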 Active and inactive are the calls of the source.

These compounds were tested on OVCAR-3 ovarian (assay: NCI-60 one-dose screen, 48 h (100 = growth as untreated, 0 = no growth, -100 = all killed)). Conditions: 10 µM unless noted.
Description: Growth inhibition of the OVCAR-3 human tumor cell line is measured as a screen for anti-cancer activity. Cells are grown in 96 well plates and exposed to the test compound for 48 hours. Compounds are tested at a single concentration, which is 10^-5 M for most compounds. The reported endpoint is percent growth (GI% or GIPRCNT), where numbers from 0 - 100% represent growth inhibition, and numbers from -100% - 0 represent cell death. For example, a value of 40 represents 60% growth inhibition. A value of 0 means no net growth occurred over the course of the experiment. A value of -40 indicates 40% of cells at the beginning of the experiment died by the end of the experiment. A value of -100 means all cells are dead at the end of the experiment.
NCI-60 Human Tumor Cell Lines Screen was performed using the standard one-dose NCI protocol, which is described in more detail at https://dtp.cancer.gov/discovery_development/nci-60/default.htm.
Compounds with GIPRCNT values below 10 were considered active. Activity score was based on GIPRCNT using the following formula: […]
Score is 0 for GIPRCNT values of 100 or above, 50 for GIPRCNT values of 0, and 100 for GIPRCNT values of -100.

**Q.** `CCOC(=O)c1c(Nc2ccccc2)nn2c(N)c(C#N)c(-c3ccc(F)cc3)nc12` was tested. Which growth did it give?
**A.** Its growth is 110% (inactive).

**Q.** For `CN1C(=S)N(C)C2C1NN=C1SC(c3ccccc3)=CC(=O)N12` (stereo not given), which growth is on record?
**A.** Its growth is 107% (inactive).

**Q.** `Cn1ccnc1C(=O)/C=C/c1ccc(NC(=O)Nc2ccc(Cl)cc2)cc1` was tested. Which growth did it give?
**A.** The growth was 84.2% (inactive).

**Q.** Which growth does the source give for `O=C(N/N=C/c1cccs1)c1[nH]c2ccc(Br)cc2c1-c1ccccc1` here?
**A.** The growth was 21.5% (inactive).

**Q.** `C#Cc1nc(C2=C(C)C(=O)/C(=N/OC(C)=O)C2)cs1` was tested. Which growth did it give?
**A.** The growth was 111% (inactive).

**Q.** For `COc1ccc(/C=N/NC(=O)c2[nH]c3ccc(Br)cc3c2-c2ccccc2)o1`, which growth is on record?
**A.** The growth was 16.6% (inactive).

**Q.** How did the growth turn out when `COc1ccccc1/C=C/C=N/NC1=NC2C(S1)N(C)C(=O)N2C` (stereo not given) was run?
**A.** Its growth is -12% (active).

**Q.** With `Cc1nc2cnc(N)c(C#Cc3cncc(C(=O)Nc4ccc(Cl)c(C(F)(F)F)c4)c3)c2nc1C` as the compound, how does the growth read?
**A.** Its growth is 39.3% (inactive).

**Q.** Which growth does the source give for `O=C1Nc2ccc(Cl)cc2/C1=C/c1ccc(OCC(=O)c2ccc(Br)cc2)cc1` here?
**A.** The growth was 90.3% (inactive).

**Q.** With `NS(=O)(=O)c1ccc(Nc2nc(Nc3ccccc3)nc(-n3nc(-c4ccccc4)cc3-c3ccccc3)n2)cc1` as the compound, how does the growth read?
**A.** The growth was 31.5% (inactive).

**Q.** For `C#Cc1nc(C2=C(C)C(OC(C)=O)/C(=N/OC(C)=O)C2)cs1` (stereo not given), which growth is on record?
**A.** Its growth is -15.8% (active).

**Q.** With `COc1ccc(/C=N/Nc2ccnc3cc(Cl)ccc23)cc1Cl` as the compound, how does the growth read?
**A.** The growth was -92.2% (active).

**Q.** With `c1ccc(CNc2ncnc3ccc(-c4cnc5[nH]ncc5c4)cc23)cc1` as the compound, how does the growth read?
**A.** Its growth is 67.1% (inactive).

**Q.** `N#Cc1ccc(C(=O)CSc2nc(Nc3ccc(S(N)(=O)=O)cc3)c3ccccc3n2)cc1` was tested. Which growth did it give?
**A.** The growth was 119% (inactive).

**Q.** With `CCCC(=O)NC(c1cccnc1)c1cc(C)c2cccnc2c1O` (stereo not given) as the compound, how does the growth read?
**A.** Its growth is -0.275% (active).

**Q.** Which growth does the source give for `CCOc1ccc2nc(NC(=O)c3ccc(C(F)(F)F)cc3)sc2c1` here?
**A.** Its growth is 109% (inactive).

**Q.** Which growth does the source give for `O=C(CCCN1C(=O)/C(=C/c2ccccc2F)SC1=S)N1CCOCC1` here?
**A.** The growth was 112% (inactive).

**Q.** Which growth does the source give for `CCN1C(=S)N(c2ccccc2)C2NC(=O)N(/N=C/C=C/c3ccccc3OC)C21` (stereo not given) here?
**A.** Its growth is 93.9% (inactive).

**Q.** For `COc1cc(/C=C/C(=O)c2ccc(F)cc2)ccc1Oc1nc(NCCO)nc(N2CCOCC2)n1`, which growth is on record?
**A.** Its growth is 98.8% (inactive).

**Q.** With `COc1cc(/C=C/C(=O)c2ccc(Cl)cc2)ccc1Oc1nc(NCCO)nc(N2CCOCC2)n1` as the compound, how does the growth read?
**A.** Its growth is 116% (inactive).

**Q.** With `CSc1ccc2c(c1)N(C(=O)/C(C#N)=C/c1c[nH]c3ccccc13)c1ccccc1S2` as the compound, how does the growth read?
**A.** Its growth is 37.5% (inactive).

**Q.** With `C[C@@H](Nc1c(C#N)cnc2ccc(-c3cnc(N)nc3)cc12)c1ccccc1` as the compound, how does the growth read?
**A.** Its growth is 9.52% (active).

**Q.** With `O=[N+]([O-])c1ccc(O)c2ncccc12` as the compound, how does the growth read?
**A.** Its growth is 11.4% (inactive).

**Q.** How did the growth turn out when `Cc1ccc2ccc3ccc(C)nc3c2n1.Cc1ccc2ccc3ccc(C)nc3c2n1.Oc1c(Cl)cc(Cl)c2ccc(CN3CCCCC3)nc12.[Ru]` was run?
**A.** The growth was -95.3% (active).

**Q.** How did the growth turn out when `COc1ccc([C@@H]2c3[nH]c4ccccc4c3CC3C(=O)N(C4CCN(Cc5c(F)cccc5F)CC4)CC(=O)N32)c(OC)c1` (stereo not given in full) was run?
**A.** The growth was 64.1% [5.26 µM] (inactive).

**Q.** Which growth does the source give for `Cn1cc(-c2cc(N)n3nc(-c4cn(C)c5ccc(F)cc45)cc3n2)c2cc(F)ccc21` here?
**A.** The growth was -0.991% (active).

**Q.** With `C[C@@H]1CN(c2ccc3ncc(C#Cc4cncc(C(=O)Nc5ccc(CN6CCN(C)CC6)c(C(F)(F)F)c5)c4)n3n2)C[C@H](C)O1` as the compound, how does the growth read?
**A.** The growth was -48.3% (active).

**Q.** `COc1ccc(C(=O)/C=C/c2ccc(OCc3ccc(C)cc3)c(OC)c2)cc1OC` was tested. Which growth did it give?
**A.** Its growth is 76.8% (inactive).

**Q.** `COc1ccc2[nH]cc(-c3cc(N)n4nc(-c5c[nH]c6ccc(OC)cc56)cc4n3)c2c1` was tested. Which growth did it give?
**A.** The growth was 103% (inactive).

**Q.** For `C#Cc1nc(C2=C(C)/C(=N/OCc3ccccc3)CC2)cs1`, which growth is on record?
**A.** The growth was 74.2% (inactive).

**Q.** With `O=C(N/N=C/c1ccc[nH]1)c1[nH]c2ccc(Br)cc2c1-c1ccccc1` as the compound, how does the growth read?
**A.** Its growth is 22.2% (inactive).

**Q.** Which growth does the source give for `COC1CCN(Cc2ccc3c(NNC(=O)c4cnccn4)nc4cc(F)ccc4n23)C1` (stereo not given) here?
**A.** The growth was 5.16% (active).

**Q.** `COC(=O)C(Cc1ccccc1)NS(=O)(=O)/N=C1\NC(=O)NC1=C(Cl)Cl` (stereo not given) was tested. Which growth did it give?
**A.** The growth was 110% (inactive).

**Q.** How did the growth turn out when `O=C(CN1C(=O)/C(=C/c2ccccc2)SC1=S)N1CCOCC1` was run?
**A.** The growth was 115% (inactive).

**Q.** How did the growth turn out when `c1ccc2c(NCCCN3CCOCC3)c3oc4ccccc4c3nc2c1` was run?
**A.** Its growth is -19.6% (active).

**Q.** Which growth does the source give for `CC(C)(C)Nc1nc2c(OCCc3ccccc3)cccn2c1-c1cccc(F)c1` here?
**A.** Its growth is -0.703% (active).

**Q.** For `O=C(CN1CCOCC1)NNc1ncnc2ccccc12`, which growth is on record?
**A.** Its growth is 64.7% (inactive).

**Q.** With `CN(C)c1ccc(/C=C2\Cc3c(F)ccc(Br)c3C2=O)cc1` as the compound, how does the growth read?
**A.** The growth was 101% (inactive).

**Q.** How did the growth turn out when `NS(=O)(=O)c1cccc(Nc2nc(SCC(=O)c3ccc(Br)cc3)nc3ccccc23)c1` was run?
**A.** The growth was 44% (inactive).

**Q.** For `CC(=O)Oc1ccccc1C(=O)Nc1ccc(C(=O)/C=C/c2ccncc2)cc1`, which growth is on record?
**A.** Its growth is 33.2% (inactive).
